Here are results for 27 molecules from PubChem BioAssay (NCI).

Assay in all cases: NCI-60 one-dose screen, 48 h (100 = growth as untreated, 0 = no growth, -100 = all killed)
Assay [1] has as its system SK-MEL-2 melanoma. To be noted: 10 µM unless noted.
Assay [2] relates to EKVX NSCLC. To be noted: 10 µM unless noted.
The subject of assay [3] is SN12C renal. To be noted: 10 µM unless noted.
The test system of assay [4] is UO-31 renal. To be noted: 10 µM unless noted.
Assay [5] concerns TK-10 renal. Particulars: 10 µM unless noted.
For assay [6], the system named is ACHN renal. Particulars: 10 µM unless noted.
Assay [7] relates to CAKI-1 renal. To be noted: 10 µM unless noted.
For assay [8], the system named is A498 renal. Particulars: 10 µM.
The subject of assay [9] is HL-60(TB) leukemia. To be noted: 10 µM unless noted.
In assay [10] the test system is CCRF-CEM leukemia. Particulars: 10 µM unless noted.

Structures are written as SMILES. About 83,000 compounds went through this panel and 20% of them were active in at least one assay; those are over-represented in the sample as a whole.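 Assay: single dose, 48 h. Readout: percent growth (0 = no net growth; negative = cell death). Active: <10.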 Values without a mark were called inactive. Active and inactive are the calls of the source.

In the case of `COc1cccc2c1c(C(=O)c1ccco1)cn2Cc1ccc(F)cc1`, the growth in [1] was 73.8%; in assay [2] it was 172%; in assay [3] it was 72.4%; in assay [4], 77.1%; in [5], 143%; in assay [6], 107%. In addition, the growth in assay [7] is 184%; in assay [8], 135%; in [9] it was 162%; in [10], 177%.
`O=C(N/N=C\c1ccc(N(CCCl)CCCl)cc1Cl)c1cccnc1`: the growth is 27.2% in [1]; 103% in assay [2]; 79.2% in assay [3]; 88% in assay [4]; 6.39% (active) in [5]; 98.5% in assay [6]. Also, the growth in [7] was 69.3%; in assay [8], -93.6% (active); in assay [9] it was 91.8%; in assay [10] it was 74.8%.
On to `C[S+]1C=Cc2ccccc2C1c1ccc(Cl)cc1` (stereo not given), for which the growth in assay [1] was 92.7%; in [2], 90.6%; in assay [3], 96%; in assay [4] it was 75.6%; in assay [5] it was 101%; in [6], 99.3%. For the same molecule, the growth in assay [7] was 72.7%; in assay [8], 96%; in assay [9], 91.3%; in [10], 73.7%.
For `CC(CC1CCCCC1)NCc1ccccc1` (stereo not given), the growth is 102% in assay [1]; 99.1% in [2]; 94% in assay [3]; 66.2% in assay [4]; 94.2% in [5]; 96.1% in assay [6]. The values for the growth in assay [7] and in assay [8] were 99.9% and 89.5%, respectively.
Regarding `O=C(CCCCCCC(=O)Nc1ccc(N(CCCl)CCCl)cc1)NO`, the growth was 49.5% in assay [1]; 76.7% in [2]; 18.8% in assay [3]; 62% in assay [4]; 38.5% in assay [5]; 16.7% in assay [6]. Further, the growth was 23% in [7], 54.1% in [8] and 18.4% in [9].
`CCOC(=S)S[C@H]1C[C@@H]2[C@H](CC[C@]3(C)C(=O)CC[C@@H]23)[C@@]2(C)CCC(=O)C=C12`: the growth in assay [1] is 116%; in [2], 102%; in assay [3], 93.9%; in [4], 97.3%; in assay [5] it was 100%; in [6], 109%. The growth in assay [7] is 99.6%; in assay [8], 110%.
As to `CNC12C3C4C1C1C2C3C41C(=O)N[C@H](C(=O)N(C)[C@H](C[C@@H](OC(C)=O)c1nc(C(=O)N[C@@H](Cc2ccccc2)C[C@H](C)C(=O)OC)cs1)C(C)C)C1CC1` (stereo not given in full), the growth is 25.4% in assay [1]; 30.9% in assay [2]; 31.5% in assay [3]; 36.3% in assay [4]; 23.4% in assay [5]; 23.2% in [6]. The growth in [7] is 87.9%; in [8], 21.3%; in assay [9], -34.9% (active); in assay [10] it was -1.11% (active).
`O=P1(NCCCl)OCCCN1CCCl` (stereo not given): the growth in [1] was 99.6%; in [2], 105%; in [3], 101%; in assay [4], 87.5%; in [5] it was 97.7%; in [6], 98.8%. Further, the growth in [7] is 99%; in assay [8] it was 108%; in assay [9], 100%; in assay [10], 99.1%.
With `Nc1nnnc2nc[nH]c12`, the growth in assay [1] was -16.8% (active); in assay [2], 8.89% (active); in [3], 10.9%; in assay [4], 3.57% (active); in assay [5], 33.3%; in assay [6], 2.18% (active). The growth is -11.1% (active) in assay [7], 12.7% in [8], -4.59% (active) in assay [9] and 0.72% (active) in assay [10].
`CN(C)CCCOc1ccc2c(c1)c(C(=O)C(=O)NCCO)cn2Cc1ccccc1`: the growth in [1] was 114%; in assay [2], 102%; in assay [3], 104%; in [4] it was 84%; in assay [5], 116%; in [6], 99.2%. Besides, the growth in assay [7] was 90.5%; in assay [8] it was 59.8%; in assay [9] it was 106%; in assay [10] it was 102%.
For the molecule `CCC(CC)CC1(C)CC2(C)CCOC2OO1` (stereo not given), the growth in [1] is 94.9%; in [2] it was 103%; in [3], 102%; in assay [4] it was 88.8%; in assay [5] it was 98%; in assay [6], 111%. The growth is 95.7% in assay [7], 90.8% in [8], 111% in assay [9] and 103% in assay [10].
Take `CC(=O)Oc1ccccc1C(=O)NCCC[Se]C#N`: the growth is 44.3% in [1]; 44.5% in assay [2]; -17.3% (active) in assay [3]; -37.8% (active) in assay [4]; -65.7% (active) in assay [5]; 6.63% (active) in assay [6]. For the same molecule, the growth in [7] was 0.654% (active); in assay [8], -2.68% (active); in assay [9], 5.1% (active); in [10], 22.9%.
Take `C[Se]C(=O)c1ccccc1OC(C)=O`: the growth in assay [1] was 75.4%; in [2], 33.2%; in assay [3], 69%; in [4] it was 33%; in assay [5], 27.5%; in assay [6], 85.9%. Besides, the growth was 64.4% in assay [7], 66.5% in [8], 32.8% in assay [9] and 63.3% in assay [10].
Consider `CC[CH2][Sn]([Cl])([Cl])[CH2]CC`, for which the growth in [1] was 52.4%; in assay [2], 104%; in assay [3] it was 74.5%; in assay [4], 76.6%; in assay [5], 56.8%; in assay [6], 76.3%. The growth in [7] is 64.1%; in assay [8], 47.4%; in assay [9], 54.9%; in [10], 10%.
With `CC[C@]12C=CCN3CC[C@]4(C(=C(C(=O)OC)C1)Nc1cc(OC)c(OC(C)=O)cc14)[C@@H]32`, the growth was 41.5% in [1]; 55.6% in assay [2]; 8.6% (active) in assay [3]; 28.6% in [4]; 21.4% in assay [5]; 21.4% in assay [6]. Besides, the growth in assay [7] is 21%; in [8], -7.74% (active); in assay [9], -8.44% (active); in assay [10] it was 0.65% (active).
With `OCc1ccc2c(c1)OCO2`, the growth in assay [1] is 99.5%; in assay [2] it was 96.3%; in [3] it was 101%; in assay [4], 88%; in [5] it was 91.7%; in assay [6] it was 104%. In addition, the growth in assay [7] is 93.2%; in assay [8], 111%; in assay [9] it was 96.1%; in assay [10] it was 102%.
For `CCCCN(CCCC)P(=O)(Oc1ccccc1)Oc1ccccc1`, the growth is 43.4% in [1]; 59% in assay [2]; 59.9% in assay [3]; 42.2% in assay [4]; 78.5% in [5]; 80.8% in assay [6]. Besides, the growth in assay [7] was 32.4%; in assay [8], 93.8%; in [9] it was 32.5%; in assay [10] it was 61.9%.
Turning to `C=C(C)[C@@]12OC3(/C=C/C=C/CCCCC)O[C@@H]1[C@@H]1[C@@H]4O[C@]4(CO)[C@@H](O)[C@]4(O)C(=O)C(C)=C[C@H]4[C@@]1(O3)[C@H](C)[C@H]2OC(=O)c1ccccc1`, the growth in [1] is 80.4%; in [2], 67.4%; in assay [3], 16.5%; in [4] it was 39.7%; in assay [5] it was 47.1%; in [6], 42.9%. Moreover, the growth in assay [7] was 69.8%; in assay [8] it was -47.2% (active); in [9] it was -7.45% (active); in assay [10] it was 45.8%.
For the molecule `N#C[Se]Cc1cc(-c2ccccc2)n(-c2ccc(S(N)(=O)=O)cc2)n1`, the growth was -35.9% (active) in assay [1]; -1.91% (active) in [2]; 6.49% (active) in assay [3]; -25.6% (active) in assay [4]; -29.7% (active) in assay [5]; 1.16% (active) in [6]. In addition, the growth is 0.316% (active) in assay [7], -61.4% (active) in assay [8], -44.5% (active) in assay [9] and -16.4% (active) in [10].
`NC(=O)CNc1ccc([As]=[As]c2ccc(NCC(N)=O)cc2)cc1` (stereo not given): the growth in [1] was 33.8%; in assay [2], 23.1%; in assay [3] it was 34%; in assay [4], 54.4%; in assay [5] it was 58.1%; in [6] it was 71.2%. Moreover, the growth in [7] was 12.5%; in assay [8], 58.1%; in assay [9], 19.8%; in [10], 10.9%.
Take `O=c1[nH]cc(N(CCCl)CCCl)c(=O)[nH]1`: the growth in [1] was 102%; in assay [2] it was 101%; in assay [3], 59.3%; in [4], 42.9%; in assay [5], 86.8%; in [6] it was 15.5%. The growth in assay [7] was 12.8%; in assay [8] it was 101%; in [9], -9.89% (active); in assay [10], 31%.
With `C1CCC([PH+](C2CCCCC2)C2CCCCC2[PH+](C2CCCCC2)C2CCCCC2)CC1.[Au].[CH-]1CCCCC1CC1CCCC[N-]1` (stereo not given), the growth in assay [1] is -55.7% (active); in assay [2], -61.9% (active); in [3], -32% (active); in assay [4], -81.4% (active); in [5], -43.4% (active); in [6], -72.5% (active). Also, the growth is -31.3% (active) in assay [7], -91.6% (active) in [8], -32.3% (active) in assay [9] and -12.5% (active) in [10].
For the molecule `C[n+]1c(/C=C/c2ccc(N(CCCl)CCCl)cc2)sc2ccccc21`, the growth is 74.1% in assay [1]; 83.4% in assay [2]; 37.4% in assay [3]; 96.7% in [4]; 96.7% in assay [5]; 78.8% in assay [6]. In addition, the growth in [7] is 99.4%; in [8] it was 84.9%; in assay [9] it was 18.3%; in assay [10], 27.9%.
Regarding `CC1CCCC(C[N+](C)(C)C)C1=O` (stereo not given), the growth was 117% in assay [1]; 110% in assay [2]; 92.5% in [3]; 73.5% in [4]; 106% in [5]; 97.5% in assay [6]. The growth in assay [7] is 103%; in assay [8], 101%; in [9], 104%; in assay [10], 95.2%.
For the molecule `c1ccc(COc2ccc3[nH]cc(CCN(Cc4ccccc4)Cc4ccccc4)c3c2)cc1`, the growth in assay [1] was 93.6%; in assay [2], 82.8%; in [3], 86.3%; in assay [4] it was 60.3%; in assay [5], 109%; in assay [6], 97.1%. Besides, the growth in assay [7] was 71.8%; in assay [8], 105%; in assay [9], 91.8%; in [10], 73.8%.
With `C/C(CC(C)(C)N1CC1)=N\NC(=O)Nc1cccc2ccccc12`, the growth in [1] is 72.9%; in [2] it was 78.5%; in assay [3], 63.3%; in [4] it was 57.9%; in assay [5], 61.3%; in [6] it was 42.3%. Besides, the growth is 28.9% in assay [7], 59.3% in assay [8], 77.6% in assay [9] and 82.3% in assay [10].
For the molecule `C[C@]12CCc3sc(NCCc4ccccc4)nc3C1=CC[C@@H]1[C@@H]2CC[C@]2(C)C(=O)CC[C@@H]12`, the growth is 92.1% in assay [1]; 92.4% in assay [2]; 68.5% in assay [3]; 50.4% in [4]; 91.3% in assay [5]; 73.8% in [6]. Moreover, the growth is 73.5% in assay [7], 86.9% in assay [8], 1.45% (active) in assay [9] and 8.44% (active) in [10].
